High-throughput results as filed in PubChem BioAssay.
Rab9 promoter act – activators of Rab9 promoter; actives 2.8% (n = 320,000); Huh7 Rab9 promoter-luciferase reporter, luminescence, 24 h; Potency, µM (titrated, usually from 9.22 µM), hits mostly activators; also: nearly all actives have a fitted effect of over 60% in size
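Huh7 reporter line, Rab9 promoter upstream of luciferase. Compound exposure 24 h at 37 °C in reduced-serum medium with 10% FBS. Read-out: luminescence.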
SMN2 splice up – enhancers of SMN2 splice variant expression | HEK293 SMN2-luciferase splicing reporter, luminescence, 30-36 h | Potency, µM (series often up to 46.1 µM), hits mostly activators | actives 2.8% (n = 210,000) | AID 1458; also: nearly all actives have a fitted effect of over 55% in size
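qHTS luciferase splicing reporter: luminescence rises when SMN2 exon 7 is included in transfected HEK293 cells. Compound exposure lasted 30-36 h at 37C, with 4.5 mM final sodium butyrate as control, followed by a ONE-Glo read.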
NPC1 promoter act – NPC1 promoter activation | AID 485313 | Huh7 NPC1 promoter luciferase reporter, 24 h | actives 2.4% (n = 320,000) | Potency, µM (doses to about 9.22 µM), actives largely listed as activators; also: nearly all actives have a fitted effect of over 60% in size
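Compounds in DMSO were transferred onto Huh7 NPC1-luciferase reporter cells pre-incubated 2 h; after 24 h at 37 °C, Amplite reagent was dispensed and luminescence recorded 10 min later.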
ELG1 genotoxic – induces genotoxicity in HEK293T cells with luciferase-tagged ELG1. HEK293T ELG1-luciferase reporter, luminescence, 16 h. actives 1.3% (n = 330,000). Potency, µM (top dose mostly 46 µM), usual class: activators. AID 504466; also: nearly all actives have a fitted effect of over 60% in size
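Genotoxicity was scored as increased ELG1-luciferase reporter signal, measured by ONE-Glo luminescence (30 min, room temperature). Compound or vehicle exposure of the HEK293T reporter cells lasted 16 hr at 37°C.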
FLuc counter – firefly luciferase modulation, counter-screen for miR-21 project. P08659. AID 588342. purified FLuc, Km substrates, luminescence inhibition. actives 6.9% (n = 360,000). Potency, µM (titrated, usually from 57.5 µM), most hits filed as inhibitors; also: nearly all actives have a fitted effect of over 55% in size
Target sequence (P08659 whole entry, looked up): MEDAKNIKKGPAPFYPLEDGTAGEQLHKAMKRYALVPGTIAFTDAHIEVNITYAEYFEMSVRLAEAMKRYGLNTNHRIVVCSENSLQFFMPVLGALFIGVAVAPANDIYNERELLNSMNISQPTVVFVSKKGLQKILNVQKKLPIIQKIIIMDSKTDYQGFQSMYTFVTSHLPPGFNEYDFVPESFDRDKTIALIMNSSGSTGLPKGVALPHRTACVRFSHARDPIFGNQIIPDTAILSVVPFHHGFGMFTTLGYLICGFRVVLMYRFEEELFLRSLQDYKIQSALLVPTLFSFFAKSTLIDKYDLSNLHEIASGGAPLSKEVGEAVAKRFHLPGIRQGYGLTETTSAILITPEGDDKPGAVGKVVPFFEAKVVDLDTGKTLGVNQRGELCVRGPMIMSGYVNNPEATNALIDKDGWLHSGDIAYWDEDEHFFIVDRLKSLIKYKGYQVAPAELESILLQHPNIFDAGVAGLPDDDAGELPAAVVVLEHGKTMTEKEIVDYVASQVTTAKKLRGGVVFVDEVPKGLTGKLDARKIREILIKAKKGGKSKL
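Biochemical qHTS of compounds, final roughly 60 µM downward over six points, against 10 nM purified firefly luciferase using Km concentrations of substrates (10 uM D-luciferin, 10 uM ATP) in Tris acetate pH 7.5 buffer; luminescence output.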
Hits are given with their value; [ ] = dose if it differs, or a comment. Most compounds without a hit are left out; they make up all but 7.5% or so of the library. Calls follow the shape of the dose curve; as a rule, active = well fitted curve in the direction sought with a large enough effect; inconclusive = small, poorly fitted or top-dose-only effect, or another doubt; inactive = no such curve, though single readings can be large; an effect the other way counts as inactive or inconclusive.

What do the screens show for `CC1(C)CC(=O)C=C(Nc2ccc3c(c2)OCCO3)C1`?
Rab9 promoter act: inactive; SMN2 splice up: inactive; NPC1 promoter act: inactive; ELG1 genotoxic: inactive; FLuc counter: inconclusive

How did O=C(O)c1cccc(Cn2c(Cl)c(/C=N/NC(=O)c3ccccc3Cl)sc2=O)c1 do in these assays?
Rab9 promoter act: inactive; SMN2 splice up: inactive; NPC1 promoter act: inactive; ELG1 genotoxic: inactive; FLuc counter: inactive

How did O=C(Nc1nccs1)c1sc2ccccc2c1Cl do in these assays?
Rab9 promoter act: 1.12µM; SMN2 splice up: 2.51µM; NPC1 promoter act: 3.98µM; ELG1 genotoxic: inconclusive; FLuc counter: 0.675µM

Results for COc1ccc(N2C(=O)c3ccccc3NC2c2ccc(OC)c(CSc3ccccn3)c2)cc1 (stereo not given) ?
Rab9 promoter act: inactive; SMN2 splice up: inconclusive; NPC1 promoter act: inconclusive; ELG1 genotoxic: inconclusive; FLuc counter: inconclusive

How did CCOC(=O)/C=C/C(=O)Nc1ccc(-c2nnc3n2CCCCC3)cc1 do in these assays?
Rab9 promoter act: inactive[1.84 µM]; NPC1 promoter act: inactive; ELG1 genotoxic: inactive; FLuc counter: inactive

How did CC(O)c1nc2ccccc2n1Cc1nnc(-c2ccc(Cl)cc2)o1 (stereo not given) do in these assays?
Rab9 promoter act: inactive; SMN2 splice up: inactive; NPC1 promoter act: inactive; ELG1 genotoxic: inactive; FLuc counter: 17µM

How did C/C(=C\C(=O)c1ccc(Br)cc1)Nc1ccc(Cl)cc1 do in these assays?
Rab9 promoter act: inactive; NPC1 promoter act: inactive; ELG1 genotoxic: inconclusive; FLuc counter: 27µM

How did CCN(CC)S(=O)(=O)c1cc(C(=O)N=c2sccn2C)ccc1OC do in these assays?
Rab9 promoter act: inactive; NPC1 promoter act: inactive; ELG1 genotoxic: inactive; FLuc counter: inactive

What do the screens show for `COc1cc(C2NC(=O)C(C#N)=C(S)N2c2ccc(C)cc2)ccc1OC(C)C` (stereo not given)?
Rab9 promoter act: inactive; SMN2 splice up: inactive; NPC1 promoter act: inactive; ELG1 genotoxic: inconclusive; FLuc counter: 15.1µM

What do the screens show for `COc1ccc(NC(=O)CSc2nnc(NC(=O)C3CCC3)s2)cc1`?
Rab9 promoter act: inactive; NPC1 promoter act: inactive; ELG1 genotoxic: inactive; FLuc counter: inactive

What do the screens show for `CS(=O)(=O)c1ccccc1C(=O)Nc1cccc(-c2nc3ccccc3o2)c1`?
Rab9 promoter act: inactive; NPC1 promoter act: inactive; ELG1 genotoxic: inactive; FLuc counter: 11µM

Results for Cc1cc(=O)oc2cc(NC(=S)NCc3ccccn3)ccc12 ?
Rab9 promoter act: inactive; SMN2 splice up: inactive; NPC1 promoter act: inactive; ELG1 genotoxic: inactive; FLuc counter: inactive

Results for CCOc1ccc(N=c2scc(-c3ccccc3)n2CCO)cc1 ?
Rab9 promoter act: inactive; SMN2 splice up: inconclusive; NPC1 promoter act: inactive; ELG1 genotoxic: inactive; FLuc counter: 15µM

Results for O=C(Nc1cc(Cl)ccc1N1CCCCC1)c1cccs1 ?
Rab9 promoter act: inactive; SMN2 splice up: inactive; NPC1 promoter act: inactive; ELG1 genotoxic: inactive; FLuc counter: inactive

How did CC1(CC(=O)N/N=C/c2ccc(-c3ccc(Cl)cc3)o2)OCCO1 do in these assays?
Rab9 promoter act: inactive; SMN2 splice up: inactive; NPC1 promoter act: inactive; ELG1 genotoxic: inactive; FLuc counter: 3.4µM

How did CCCN(CCC)CCCNC(=O)C1CCN(c2nc3ccc(CC)cc3s2)CC1 do in these assays?
SMN2 splice up: inactive; FLuc counter: 12µM

What do the screens show for `CCOC(=O)c1ccc(NC(=O)c2ccc(NC(=O)c3ccccc3)cc2)cc1`?
Rab9 promoter act: inactive; SMN2 splice up: inconclusive; NPC1 promoter act: inactive; ELG1 genotoxic: inconclusive; FLuc counter: inactive

How did COc1ccc2oc(C(=O)N3CCc4ccccc43)c(C)c2c1 do in these assays?
Rab9 promoter act: inactive; NPC1 promoter act: inactive; ELG1 genotoxic: inactive; FLuc counter: inactive

How did CN(C)c1ccc(/C=C/C(=O)c2cccnc2)cc1 do in these assays?
Rab9 promoter act: inactive; NPC1 promoter act: inactive; ELG1 genotoxic: inactive; FLuc counter: 3.01µM

What do the screens show for `CCOC(=O)COc1coc(CN2CCN(c3cccc(Cl)c3)CC2)cc1=O`?
Rab9 promoter act: inactive; NPC1 promoter act: inactive; ELG1 genotoxic: inactive; FLuc counter: inactive

How did COCCn1c(C)c(C)c2c(NCCc3ccccc3)ncnc21 do in these assays?
Rab9 promoter act: 0.501µM; NPC1 promoter act: 0.355µM; ELG1 genotoxic: inconclusive; FLuc counter: 0.849µM

Results for Cc1ncoc1C(=O)Nc1ccc(Oc2ccccc2)cc1 ?
Rab9 promoter act: inconclusive; SMN2 splice up: inactive; NPC1 promoter act: inconclusive; ELG1 genotoxic: inactive; FLuc counter: 15.1µM

What do the screens show for `Cc1ccc2ccccc2c1NC(=O)Cn1nnc(-c2cccnc2)n1`?
Rab9 promoter act: inactive; SMN2 splice up: inactive; NPC1 promoter act: inactive; ELG1 genotoxic: inactive; FLuc counter: inactive

How did O=C(c1cc(COc2c(F)cccc2F)on1)N1CCC(c2ccccc2F)C1 (stereo not given) do in these assays?
Rab9 promoter act: inconclusive; NPC1 promoter act: inactive; ELG1 genotoxic: inconclusive; FLuc counter: 15µM

What do the screens show for `Clc1ccccc1CSc1snnc1-c1ccccc1`?
Rab9 promoter act: inactive; SMN2 splice up: inactive; NPC1 promoter act: inactive; ELG1 genotoxic: inconclusive; FLuc counter: 21µM

How did COc1cccc(C(=O)Nc2ccc(C(F)(F)F)n(C)c2=O)c1 do in these assays?
Rab9 promoter act: 2.8µM; NPC1 promoter act: 2.8µM; ELG1 genotoxic: inconclusive; FLuc counter: 6µM

How did NCC/C=C1/c2ccccc2CSc2ccccc21 do in these assays?
Rab9 promoter act: inactive; SMN2 splice up: inactive; NPC1 promoter act: inactive; ELG1 genotoxic: inactive; FLuc counter: inactive

What do the screens show for `O=C(NNc1c(Cl)cncc1Cl)c1cccs1`?
Rab9 promoter act: inactive; NPC1 promoter act: inactive; ELG1 genotoxic: inactive; FLuc counter: inactive

How did O=C1ON=C(c2ccc(Cl)cc2)/C1=C/c1ccc(O)cc1 do in these assays?
Rab9 promoter act: inactive; SMN2 splice up: inactive; NPC1 promoter act: inactive; ELG1 genotoxic: inconclusive; FLuc counter: 11µM

How did O=C(N/N=C/c1cccc(Br)c1)c1ccc(Cn2cc(Br)cn2)o1 do in these assays?
Rab9 promoter act: inactive; SMN2 splice up: inactive; NPC1 promoter act: inactive; ELG1 genotoxic: inactive; FLuc counter: 13µM

What do the screens show for `O=C(/C=C\Nc1ccccc1Br)c1ccc2c(c1)OCO2`?
Rab9 promoter act: 0.45µM; SMN2 splice up: 3.2µM; NPC1 promoter act: inconclusive; ELG1 genotoxic: inconclusive; FLuc counter: 0.085µM

How did CCc1ccc(NC(=O)[C@H](NC(=O)[C@@H]2Cc3ccccc3CN2)c2ccccc2)cc1 do in these assays?
Rab9 promoter act: inactive; NPC1 promoter act: inactive; ELG1 genotoxic: inactive; FLuc counter: inconclusive

What do the screens show for `Cc1ccc(S(=O)(=O)N(CC(=O)Nc2cc(C)ccc2C)C(=O)N2CCN(C)CC2)cc1`?
Rab9 promoter act: inactive; NPC1 promoter act: inactive; ELG1 genotoxic: inactive; FLuc counter: inactive

How did COCCN(CCOC)c1ncnc2c1cnn2-c1ccccc1 do in these assays?
Rab9 promoter act: inactive; NPC1 promoter act: inactive; ELG1 genotoxic: inactive; FLuc counter: inactive

Results for COc1ccc(CN2CCC(n3nccc3NC(=O)C3CC3)CC2)c(OC)c1OC ?
Rab9 promoter act: inactive; NPC1 promoter act: inactive; ELG1 genotoxic: inactive; FLuc counter: inactive

Results for CCOC(=O)COc1ccc(-c2nnc(-c3ccccc3)o2)cc1 ?
Rab9 promoter act: inactive; NPC1 promoter act: inactive; ELG1 genotoxic: inactive; FLuc counter: 6µM
